This passage reports Potency and outcome results from PubChem BioAssay (Tox21).

Each structure is given as a SMILES string. Results filed as inconclusive are left out. Values without a mark were called inactive. Active and inactive are the calls of the source. Unless noted, calls follow the shape of the dose curve; as a rule, active = well fitted curve in the direction sought with a large enough effect in the repeat runs; inconclusive = weak or mixed curves; inactive = no such curve, though single readings can be large; an effect the other way counts as inactive or inconclusive.

Assay [1] is described as follows: qHTS assay to identify small molecule agonists of the RXR signaling pathway - cell viability counter screen (AID 1159529). Also: series mostly up to about 77 µM; nearly all actives have a fitted effect of over 50% in size. The method, boiled down:
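Luminescence from CellTiter-Glo (30 min, RT) measured viability in the same wells as the beta-lactamase reporter readout. Cells: GeneBLAzer RXR-alpha HEK 293T, 2% charcoal-stripped FBS. Compound exposure 16 hr, 37 C.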

A short description of assay [2]: qHTS assay to identify small molecule antagonists of the retinoid acid receptor (RAR) signaling pathway - cell viability counter screen (AID 1159551). Also: nearly all actives have a fitted effect of over 35% in size. The method, boiled down:
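Cytotoxicity counter screen in C3RL4 cells: 6 h compound exposure with 1 uM retinol (final), viability from cellular ATP by luminescence.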

Assay [3] is described as follows: qHTS assay to identify small molecule antagonists of the retinoic acid receptor (RAR) signaling pathway (AID 1159552; also: nearly all actives have a fitted effect of over 50% in size). The method, boiled down: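 Luminescence from a RARE luciferase reporter in C3RL4 cells served as read-out. Cells received compounds together with 1 uM final retinol and incubated 6 hr at 37 C before detection reagent was added for 30 min at room temperature.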

Assay [4] in a line: qHTS assay to identify small molecule agonists of the retinoic acid receptor (RAR) signaling pathway (AID 1159553). Also: potency is read from the fitted curve at half-maximal effect. The method, boiled down:
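Agonist activity was scored in C3RL4 cells bearing a retinoic acid response element luciferase construct. Cells were treated with compounds for 6 hr at 37 C, and luciferase signal was measured as luminescence.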

The nature of assay [5]: qHTS assay to identify small molecule antagonists of the estrogen related receptor (ERR) signaling pathway from Tox21 library - cell viability counter screen (AID 1224834). Also: nearly all actives have a fitted effect of over 30% in size. The method, boiled down: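 Cytotoxicity of test substances is gauged in the same ERR cells used for the antagonist screen, after 17.5 h of compound treatment at 37 C, by CellTiter-Fluor fluorescence measured after 30 min.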

The target in assay [6] is Luciferin 4-monooxygenase (Photinus pyralis) (UniProt P08659). Briefly: qHTS assay to identify small molecule inhibitors of firefly luciferase (AID 1224835). Also: series mostly up to about 120 µM; nearly all actives have a fitted effect of over 25% in size. The method, boiled down:
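Biochemical qHTS: compounds run as interplate titrations against purified firefly enzyme, with D-luciferin and ATP each at its KM concentration. Light output recorded by CCD imaging.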

The nature of assay [7]: qHTS assay to identify small molecule agonists of the constitutive androstane receptor (CAR) signaling pathway - cell viability counter screen (AID 1224836). Also: series mostly up to about 92 µM; nearly all actives have a fitted effect of over 45% in size. The method, boiled down: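 Viability read-out: CellTiter-Fluor fluorescence after 23 h compound exposure at 37 C/5% CO2 in double-stable HepG2-CYP2B6-hCAR cells, with PK11195 present at 0.75 uM final; compounds tested in 15-point titration.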

Assay [8] is described as follows: qHTS assay to identify small molecule antagonists of the constitutive androstane receptor (CAR) signaling pathway - cell viability counter screen (AID 1224837). Also: series mostly up to about 92 µM; nearly all actives have a fitted effect of over 45% in size. The method, boiled down:
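Multiplexed cytotoxicity read-out for the CAR antagonist screen: double-stable HepG2-CYP2B6-hCAR cells co-treated with 50 nM CITCO (final) and compound over 15 concentrations, incubated 23 hr, then assessed by CellTiter-Fluor fluorescence.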

Assay [9] has as its target Nuclear receptor subfamily 1 group I member 3 (Homo sapiens) (UniProt Q14994). In words: qHTS assay to identify small molecule antagonists of the constitutive androstane receptor (CAR) signaling pathway (AID 1224838). Also: nearly all actives have a fitted effect of over 40% in size. The method, boiled down: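 Compounds were titrated across 15 concentrations onto HepG2 cells double-stably expressing hCAR and a CYP2B6-2.2kb reporter, together with 50 nM CITCO (final). After 24 h at 37 C, luciferase activity was measured by luminescence.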

The target is the same in assay [10]. Briefly: qHTS assay to identify small molecule agonists of the constitutive androstane receptor (CAR) signaling pathway (AID 1224839). Also: nearly all actives have a fitted effect of over 15% in size. Also: potency is read from the fitted curve at half-maximal effect. The method, boiled down: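 Luminescence read-out (ONE-Glo, 30 min, room temperature) from double-stable HepG2-CYP2B6-hCAR cells exposed 24 h to 15-point compound series in presence of 0.75 uM PK11195 final.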
Assay [11] can be described thus: qHTS assay to identify small molecule antagonists of the estrogen related receptor signaling pathway with the pleiotropic PPARgamma coactivator (PGC) from Tox21 10K library - cell viability counter screen (AID 1224840; active = well fitted cell-killing curve with a large enough effect in the repeat runs, not every such curve was filed as active; also: nearly all actives have a fitted effect of over 40% in size). The method, boiled down:
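Step one, plate 2,000 PGC/ERR cells per well; step two, incubate 6 h at 37 C/5% CO2; step three, pin-transfer compounds; step four, incubate 17.5 h; step five, add CellTiter-Fluor and read fluorescence after 30 min.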

For assay [12], the target named is Retinoic acid receptor RXR-alpha (Homo sapiens) (UniProt P19793). In words: qHTS assay to identify small molecule agonists of the RXR signaling pathway (AID 1159527; calls by dose curve; also: nearly all actives have a fitted effect of over 35% in size). The method, boiled down: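 Agonist mode; 9-cis retinoic acid positive control. HEK 293T UAS-bla reporter cells, 2% charcoal-stripped FBS, 16 hr compound exposure at 37 C/5% CO2. LiveBLAzer B/G FRET substrate 2 hr RT; ex 405, em 460/530 nm.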
Chain of Retinoic acid receptor RXR-alpha (Homo sapiens) (P19793 whole entry, looked up): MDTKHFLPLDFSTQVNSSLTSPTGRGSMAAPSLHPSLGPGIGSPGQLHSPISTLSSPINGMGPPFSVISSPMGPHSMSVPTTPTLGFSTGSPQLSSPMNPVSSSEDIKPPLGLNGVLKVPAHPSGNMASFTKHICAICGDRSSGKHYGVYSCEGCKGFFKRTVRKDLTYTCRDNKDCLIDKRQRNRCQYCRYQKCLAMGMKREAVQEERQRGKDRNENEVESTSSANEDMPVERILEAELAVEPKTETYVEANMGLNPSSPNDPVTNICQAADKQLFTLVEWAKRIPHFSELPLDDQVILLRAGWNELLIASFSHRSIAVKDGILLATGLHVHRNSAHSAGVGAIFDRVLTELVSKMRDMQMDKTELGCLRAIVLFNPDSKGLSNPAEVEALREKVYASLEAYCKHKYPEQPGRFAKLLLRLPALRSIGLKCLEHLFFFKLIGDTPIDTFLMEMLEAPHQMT

The nature of assay [13]: qHTS assay to identify small molecule antagonists of the estrogen related receptor signaling pathway with the pleiotropic PPARgamma coactivator (PGC) from Tox21 10K library (AID 1224841; call rule not given here; also: series mostly up to about 92 µM; actives are mostly falling curves and most rising ones were filed inactive; nearly all actives have a fitted effect of over 50% in size). The method, boiled down:
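Antagonism in this quantitative HTS is taken from loss of luciferase signal in PGC/ERR cells. Cells (2,000/well) are treated with compounds in DMSO after a 6 h settling period and read by One-Glo luminescence after 18 h.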

Assay [14] is described as follows: qHTS assay to identify small molecule antagonists of the estrogen related receptor (ERR) signaling pathway - cell viability counter screen (AID 1224818). Also: series mostly up to about 46 µM. The method, boiled down: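 Cells carrying the ERR pathway reporter were seeded and incubated for 6 hours before compound addition. After a 17.5-hour exposure at 37 C, live-cell protease activity was measured by CellTiter-Fluor fluorescence following 30 minutes of incubation.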

A short description of assay [15]: qHTS assay to identify small molecule antagonists of the estrogen related receptor signaling pathway with the pleiotropic PPARgamma coactivator (PGC) cell viability counter screen (AID 1224822; also: series mostly up to about 46 µM). The method, boiled down: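 Seed PGC/ERR cells (2,000/well); incubate 6 h at 37 C/5% CO2; pin-transfer compounds in DMSO; incubate 17.5 h at 37 C; add CellTiter-Fluor; after 30 min read fluorescence.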

Chain of Luciferin 4-monooxygenase (Photinus pyralis) (P08659 whole entry, looked up): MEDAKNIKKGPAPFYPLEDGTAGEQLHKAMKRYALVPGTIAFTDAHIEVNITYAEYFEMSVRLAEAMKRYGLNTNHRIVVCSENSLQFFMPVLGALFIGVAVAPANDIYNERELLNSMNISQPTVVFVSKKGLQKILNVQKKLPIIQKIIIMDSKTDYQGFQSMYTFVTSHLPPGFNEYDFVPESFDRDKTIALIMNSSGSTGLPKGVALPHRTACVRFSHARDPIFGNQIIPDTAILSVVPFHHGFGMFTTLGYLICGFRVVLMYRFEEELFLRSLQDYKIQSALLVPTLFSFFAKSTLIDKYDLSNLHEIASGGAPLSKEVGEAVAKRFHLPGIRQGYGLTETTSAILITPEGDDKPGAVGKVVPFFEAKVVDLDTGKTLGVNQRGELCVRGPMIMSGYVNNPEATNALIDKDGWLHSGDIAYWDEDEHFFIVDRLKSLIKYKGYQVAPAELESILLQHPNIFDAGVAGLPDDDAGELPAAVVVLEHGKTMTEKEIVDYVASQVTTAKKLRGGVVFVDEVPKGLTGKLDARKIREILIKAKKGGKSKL
Chain of Nuclear receptor subfamily 1 group I member 3 (Homo sapiens) (Q14994 whole entry, looked up): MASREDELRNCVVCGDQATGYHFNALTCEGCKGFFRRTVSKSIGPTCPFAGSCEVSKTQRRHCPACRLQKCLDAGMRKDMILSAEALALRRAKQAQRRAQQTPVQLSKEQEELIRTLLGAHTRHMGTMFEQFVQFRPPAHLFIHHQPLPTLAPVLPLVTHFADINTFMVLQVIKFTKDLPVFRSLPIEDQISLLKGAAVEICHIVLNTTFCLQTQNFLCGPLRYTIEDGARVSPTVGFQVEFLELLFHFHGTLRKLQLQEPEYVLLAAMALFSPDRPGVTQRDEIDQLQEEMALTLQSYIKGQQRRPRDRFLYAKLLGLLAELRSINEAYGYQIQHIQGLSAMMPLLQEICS

For `CC(CN=Cc1ccccc1O)N=Cc1ccccc1O` (centres undefined), the Potency result in [1], in assay [4], in [5], in assay [6], in [7] and in assay [8] was “inactive” in each case. Besides, the Potency result in assay [9], in assay [10] and in assay [11] was “inactive” in each case. The call in assay [2] and in assay [3] was inactive.

On to `O=Cc1ccc([N+](=O)[O-])cc1`, for which the compound was classed as inactive in [12] and in [2]. Besides, the Potency entry in [1], in assay [5], in assay [6], in assay [7], in assay [8] and in assay [9] was “inactive” in each case. Also, the Potency entry in assay [11] and in assay [13] was “inactive” in each case. Besides, the Potency in assay [4] is 19.4 µM (active); in assay [10], 61.5 µM (active).

With `CCN(CC)CC(=O)OCC(=O)[C@@]1(O)CC[C@H]2[C@@H]3CCC4=CC(=O)CC[C@]4(C)[C@H]3[C@@H](O)C[C@@]21C`, the Potency entry in assay [1], in assay [4], in assay [5], in assay [6], in [7] and in assay [8] was “inactive” each time. The Potency result in assay [9], in [10] and in assay [11] was “inactive” each time. In addition, the call in assay [2] and in [3] was inactive.

As for `Cc1ccc(Cl)c(OCC(O)CNC(C)(C)C)c1` (centres undefined), the compound was classed as inactive in [12], in assay [2] and in [3]. Further, the Potency result in [1], in [4], in assay [5], in assay [6], in assay [7] and in [8] was “inactive” each time. Moreover, the Potency entry in assay [11] was “inactive”.

With `O=C(NC1CCN(CCc2c[nH]c3ccccc23)CC1)c1ccccc1`, the result in assay [12], in [2] and in [3] was inactive. The Potency result in [1], in [4], in assay [5], in assay [6], in assay [7] and in assay [8] was “inactive” throughout. The Potency result in assay [9], in [10] and in [11] was “inactive” each time.

For the compound `Cc1cc(C)c(C)c(O)c1`, the result in [12] and in assay [2] was inactive. In addition, the Potency entry in [1], in assay [4], in assay [5], in assay [6], in assay [7] and in assay [8] was “inactive” each time. The Potency result in [10], in [11] and in [13] was “inactive” throughout.

Turning to `O=C(c1ccco1)N1CCNCC1`, the compound was called inactive in assay [12], in assay [2] and in assay [3]. Moreover, the Potency result in [1], in assay [4], in [5], in assay [6], in assay [7] and in assay [8] was “inactive” throughout. Moreover, the Potency entry in assay [9], in assay [10], in [11] and in assay [13] was “inactive” in each case.

In the case of `CCc1c(C)[nH]c2c1C(=O)C(CN1CCOCC1)CC2` (centres undefined), the compound was classed as inactive in assay [12], in assay [2], in [3], in assay [14] and in [15]. In addition, the Potency entry in [1], in assay [4], in [5], in assay [6], in assay [7] and in [8] was “inactive” each time. The Potency result in assay [11] is “inactive”.

As for `CCCc1nc(C)c2c(=O)[nH]c(-c3cc(S(=O)(=O)N4CCN(CC)CC4)ccc3OCC)nn12`, the Potency result in assay [1], in assay [4], in assay [5], in [6], in assay [7] and in assay [8] was “inactive” throughout. In addition, the Potency result in [9] and in [10] was “inactive” throughout. In addition, the compound was classed as inactive in [2] and in assay [3].

On to `CC(C(=O)O)c1ccc2c(c1)Cc1cccnc1O2` (centres undefined), for which the Potency entry in assay [1], in assay [4], in assay [5], in assay [6], in assay [7] and in [8] was “inactive” each time. Also, the result in assay [2] and in [3] was inactive.

Turning to `CC(CCl)OC(C)CCl` (centres undefined), the Potency entry in assay [1], in assay [4], in assay [5], in assay [6], in assay [7] and in assay [8] was “inactive” each time. The Potency result in assay [9] and in assay [10] was “inactive” throughout. Also, the compound was called inactive in [2] and in assay [3].

As for `CC(Cc1ccccc1)(NC(=O)CN)c1ccccc1` (centres undefined), the outcome in assay [12], in [2] and in assay [3] was inactive. In addition, the Potency entry in assay [1], in assay [4], in [5], in assay [6], in assay [7] and in [8] was “inactive” throughout.
